Results filed as inconclusive are left out. Entries that show only a call come without a potency. A number with no mark means an inactive call. Active and inactive are the calls of the source. Calls come from the whole dose curve; as a rule, active = well fitted cell-killing curve with a large enough effect in the repeat runs; inconclusive = weak or mixed curves, or effect the other way; inactive = no such curve, though single readings can be large or run the other way.

This experiment in a line: Caspase-3/7 induction in CHO-K1 cells by small molecules, qHTS cell viability counter screen (AID 1346979). Note: nearly all actives have a fitted effect of over 35% in size. The following applies: CellTiter-Fluor fluorescence, 17 h; series mostly up to 92.4 µM. An excerpt:
National Center for Advancing Translational Sciences [NCATS]
NIH Chemical Genomics Center [NCGC]
U.S. Environmental Protection Agency [EPA]
National Institutes of Environmental Health Sciences [NIEHS]
National Toxicology Program [NTP]
U.S. Food and Drug Administration [FDA]
Apoptosis is a process of programmed cell death and plays a central role in the development of multicellular organisms. It is a highly regulated process and induces cell death by activating caspases, which are the members of cysteine aspartic acid-specific protease (caspase) family. Caspases involved in apoptosis are classified by their mechanism of action as initiator caspases (caspase-2, -8, -9 and -10) and executioner caspases (caspase-3, -6, and -7). Inhibition of apoptosis results in number of cancers, autoimmune diseases, inflammatory diseases and viral infection. To identify small molecule compounds that induce apoptosis, a homogeneous, luminescent Caspase-Glo 3/7 assay was used. Wild type CHO-K1 cells were used to screen Tox21 libraries for identifying caspase-3/7 activity inducers. Also cytotoxicity of the compounds was tested in parallel by measuring the cell viability using CellTiter-Fluor assay system in the same wells.
Tox21 Assay Protocol Summary:
CHO-K1 cells were dispensed at 1,500 per well in 5uL of culture medium into white solid bottom 1536-well plates (Corning Life Sciences, Corning, NY) using a Multidrop Combi (Thermo Scientific, Waltham, MA) dispenser. The assay plates were incubated at 37 C and 5% CO2 for 5hr, and then 23nL of compounds dissolved in DMSO and positive control were transferred using a Pintool station (Wako, San Diego, CA). The assay plates were incubated at 37C and 5% CO2 for 17hr. For cytotoxicity read, after 16hr incubation at 37C, 1uL CellTiter-Fluor reagent (Promega Corporation, Madison, WI) was added to each well of the assay plates using Flying Reagent Dispenser (FRD, Aurora Discovery, San Diego, CA). After 1hr incubation at 37C and 5% CO2, the fluorescence signal was quantified using a ViewLux plate reader (PerkinElmer, Shelton, CT).
Background: qHTS replaces the single test concentration by a dilution series.
Regarding `C[C@H](CCC(=O)NCC(=O)O)[C@H]1CC[C@H]2[C@@H]3[C@H](O)C[C@@H]4C[C@H](O)CC[C@]4(C)[C@H]3C[C@H](O)[C@]12C`, the Potency entry is “inactive”.
As to `CO[Si](CCCCl)(OC)OC`, the Potency result was “inactive”.
Same read-out and setting: in the case of `CC(=O)OC(C)(C)Cc1ccccc1` it was “inactive”; in that of `CCCCCN(CCCOC)C(=O)C(CCC(=O)O)NC(=O)c1ccc(Cl)c(Cl)c1` (stereo not given), “inactive”; in that of `C=C(C)[C@@H]1CC[C@@H](C)C[C@@H]1O`, “inactive”.
Same read-out and setting: in the case of `CCCOCCOCCOCCO` it was “inactive”; in that of `CCC(=O)OCCC(C)CCC=C(C)C` (stereo not given), “inactive”; in that of `CCS(=O)(=O)CCn1c([N+](=O)[O-])cnc1C`, “inactive”.
Consider `CCCCCCCCCCCCC1CO1` (stereo not given), for which the Potency entry was “inactive”.
On the same count and under the same terms, in the case of `CC1=CC[C@H](CC=O)C1(C)C` it was “inactive”.
For the compound `Nc1ccc(/C=C/c2ccc(N)cc2S(=O)(=O)O)c(S(=O)(=O)O)c1`, the activity change, negative = cytotoxicity was 8.5% [at 0.349 µM].
With `Nc1ccc(S(=O)(=O)NC(=O)c2ccccc2)cc1`, the Potency entry was “inactive”.
Same read-out and setting: in the case of `CCC(C)N` (stereo not given) it was “inactive”.
Still for that read-out and setting: in the case of `CC(=O)/C=C/c1ccco1` it was “inactive”; in that of `C[N+](C)(C)CC(O)CCl` (stereo not given), “inactive”.
On the same count and under the same terms, in the case of `O=C(COCCOCCOCC(=O)Nc1c(I)cc(I)c(C(=O)O)c1I)Nc1c(I)cc(I)c(C(=O)O)c1I` it was “inactive”; in that of `CCOC(=O)OCC/C(SC(=O)OCC)=C(\C)N(C=O)Cc1cnc(C)nc1N`, “inactive”.
For the compound `OC(CCN1CCCCC1)(c1ccccc1)c1ccccc1`, the Potency entry is “inactive”.
The same measure, in the same setting: in the case of `Cc1cccc(NC(=S)N(C)C)c1` it was “inactive”; in that of `CCCCCCCCCCC`, “inactive”; in that of `C=COCCOCCOC=C`, “inactive”.
Take `Nc1cc(Cl)cc(S(=O)(=O)O)c1O`: the Potency entry was “inactive”.
Turning to `C=CC(C)(O)CC/C=C(\C)CC` (stereo not given), the Potency entry is “inactive”.
Regarding `CCCC(C)CC` (stereo not given), the Potency entry was “inactive”.
Still for that read-out and setting: in the case of `NS(=O)(=O)c1ccccc1OC(F)(F)F` it was “inactive”.
In the case of `CCOc1ccc(NC(=O)OC(C)C)cc1OCC`, the Potency entry was “inactive”.
On the same count and under the same terms, in the case of `CC(=O)c1ccc2c(c1)CCCC2` it was “inactive”.
Turning to `CCN(CC)C(=O)C1CN2CCc3cc(OC)c(OC)cc3C2CC1OC(C)=O` (stereo not given), the Potency result is “inactive”.
Same read-out and setting: in the case of `CCN1CN(CC)CN(CC)C1` it was “inactive”; in that of `Nc1ccc(C(=O)OCC(O)CO)cc1` (stereo not given), “inactive”.
As for `O=c1[nH]c(=O)c2[nH]c(=O)[nH]c2[nH]1`, the activity change, negative = cytotoxicity is 4.37% [at 8.39 µM].
In the case of `CCCCOC(=O)C(=O)OCCCC`, the Potency result was “inactive”.
Same read-out and setting: in the case of `CNC(=O)C(c1ccccc1)c1ccccc1` it was “inactive”; in that of `CCC(=O)c1ccc(O)cc1`, “inactive”.
Turning to `Nc1cc(S(=O)(=O)O)ccc1S(=O)(=O)O`, the Potency entry is “inactive”.
The same measure, in the same setting: in the case of `CC(C)CCO` it was “inactive”; in that of `Cc1cc(C)cc([N+](=O)[O-])c1`, “inactive”.
`O=C(Nc1cccc(C2=NCCN2)c1)Nc1cccc(C2=NCCN2)c1`: the activity change, negative = cytotoxicity is 4% [at 19 µM].
As for `Nc1nc(=O)n([C@@H]2O[C@H](CO)[C@@H](O)[C@@H]2F)cc1I`, the Potency result is “inactive”.
On the same count and under the same terms, in the case of `C=CCOC(=O)c1ccc(C(=O)OCC=C)c(C(=O)OCC=C)c1` it was “inactive”.

The values above are taken from PubChem BioAssay (Tox21).
